CYP2C9 activ – activators of human CYP2C9. P11712. recombinant CYP2C9, luciferin-H conversion, luminescence; stronger effect = higher value; factor 1 = untreated enzyme, 0 = blocked. activation factor at 5 µM. 1.4% of 96,000 active;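 active = activation factor of 2 or more for CYP2C9 at a 5 µM dose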;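 note: 0 = sulfaphenazole-blocked wells and 1 = vehicle-only wells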
CYP2C9 inhib – inhibitors of human CYP2C9 | inhibition, % at 5 µM | AID 777 | 20% of 96,000 active | P11712 | CYP2C9 Supersomes, luciferin-H conversion, luminescence;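 active = blocking of liver enzyme CYP2C9 beyond about 50% at 5 µM, limit read from the data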
Mac1 fbg enh – CD11b/CD18-fibrinogen binding enhancement. P05107+P11215. K562 CD11b/CD18 adhesion to fibrinogen, ATPlite luminescence. activation, % at 10 µM. 0.07% of 93,000 active. AID 1499;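 active = 10 µM primary screen giving 50% or more activity, confirmed by 40% or more on retest at that dose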
CYP2C19 inhib – inhibitors of human CYP2C19; P33261; CYP2C19 Supersomes, luciferin-H EGE luminescence, 30 min; inhibition, % at 5 µM; 21% of 96,000 active; AID 778;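 active = CYP2C19 inhibition above a set limit at 5 µM in the primary screen, cut at about 50% in these data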;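 note: plate controls were negative control wells for no effect and 2.5 mM tranylcypromine positive control for full effect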
Target sequence (P33261 whole entry, looked up): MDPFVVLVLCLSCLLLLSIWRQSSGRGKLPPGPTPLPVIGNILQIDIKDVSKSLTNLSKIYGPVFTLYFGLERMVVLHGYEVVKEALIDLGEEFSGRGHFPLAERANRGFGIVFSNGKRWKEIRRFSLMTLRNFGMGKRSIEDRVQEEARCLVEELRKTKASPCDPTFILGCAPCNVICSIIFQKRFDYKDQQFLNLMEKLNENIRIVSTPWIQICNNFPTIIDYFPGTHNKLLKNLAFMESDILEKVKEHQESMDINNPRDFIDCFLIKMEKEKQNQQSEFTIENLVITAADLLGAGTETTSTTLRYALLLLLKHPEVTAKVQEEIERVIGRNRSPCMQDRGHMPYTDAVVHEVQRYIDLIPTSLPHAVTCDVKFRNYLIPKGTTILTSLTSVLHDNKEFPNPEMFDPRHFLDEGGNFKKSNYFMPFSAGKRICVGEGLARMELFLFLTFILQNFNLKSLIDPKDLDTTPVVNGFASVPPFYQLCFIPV
Mac1 fbg inh – inhibitors of human CD11b/CD18 binding to fibrinogen; K562 CD11b/CD18 adhesion to fibrinogen, ATPlite luminescence; Mn2+ added to activate the integrin; inhibition, % at 10 µM; AID 1497; 0.54% of 93,000 active; P05107+P11215;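 active = primary inhibition of 50% or more at 10 µM, then 40% or more on retest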
CYP2C19 activ – cytochrome P450 2C19 (human) activation; P33261; recombinant CYP2C19, luciferin-H EGE luminescence; stronger effect = higher value; 0 = fully inhibited enzyme, 1 = untreated enzyme; activation factor at 5 µM; 96,000 tested, under 10 active;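 active = activation factor of at least 2 at 5 µM in the primary screen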;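 note: 0 = wells with 2.5 mM tranylcypromine and 1 = vehicle-only wells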
An asterisk follows results filed as active; / = no result shown. A selection: hits, their analogues and other compounds. The true share with any hit is near 28%.

SMILES | CYP2C9 activ | CYP2C9 inhib | Mac1 fbg enh | CYP2C19 inhib | Mac1 fbg inh | CYP2C19 activ
COc1ccc(F)cc1S(=O)(=O)N1CCCN(S(=O)(=O)c2cc(F)ccc2OC)CC1 | 1.3 | -33.5 | 1.6 | 99.4* | 8.7 | 0
O=C(Nc1ccccc1)N1CCC(n2c(=O)[nH]c3ccccc32)CC1 | 0.3 | 72.0* | 5.0 | 28.0 | -6.2 | 0.7
Cc1ccc2nc(N3C(=O)C(O)=C(C(=O)c4ccco4)C3c3cccs3)sc2c1 (stereo not given) | 0 | 96.0* | -6.5 | 9.1 | 51.9* | 0.9
N#CCSc1nnc(Nc2ccccc2)s1 | 0.6 | 41.7 | 3.0 | 83.7* | -9.9 | 0.2
COc1ccc(F)cc1S(=O)(=O)N1CCC(C(N)=O)CC1 | 2.4* | -142.9 | -3.4 | 11.4 | -41.1 | 0.9
COC(=O)Cn1c(CCS(=O)(=O)c2ccc(C)cc2)nc2ccccc21 | 0.9 | 12.4 | -4.4 | 65.5* | -45.8 | 0.3
O=C(COc1ccc2ccccc2c1)NC1=NCCS1 | 1.6 | -59.0 | -1.4 | 64.8* | 7.9 | 0.4
CCN1CCN(C2=NC(=O)/C(=C/c3ccc(C)o3)S2)CC1 | 1.5 | -47.6 | -1.6 | -2.5 | -7.2 | 1
CCOc1ccc(S(=O)(=O)Nc2ccc(S(=O)(=O)N3CCCC3)cc2)cc1 | 0.1 | 93.5* | 0.6 | 84.6* | -34.2 | 0.2
COc1ccccc1C1(O)CC2CCC(C1)N2S(=O)(=O)c1ccc(C(C)=O)cc1 (stereo not given) | 1.2 | -18.8 | 6.4 | 29.7 | -10.6 | 0.7
CCOC(=O)N1CCN(S(=O)(=O)c2ccc(C)c(C)c2)CC1 | 1.6 | -63.1 | -2.1 | 40.7 | -10.9 | 0.6
CCN(CC)c1ccc(C2C(C(=O)OCCOC)=C(C)NC3=C2C(=O)CC(C)(C)C3)cc1 (stereo not given) | 0.8 | 19.2 | 2.0 | 30.3 | -4.0 | 0.7
O=C(COc1ccccc1)Nc1nnc(-c2ccc3c(c2)CCCC3)o1 | 0.5 | 51.9* | 2.1 | 11.9 | -27.6 | 0.9
c1ccc(-c2onc3c2CCCC3)cc1 | 1 | -2.9 | -3.4 | 57.8* | -7.6 | 0.4
O=C(O)C1=C(C(=O)N2CCN(C(=O)c3ccco3)CC2)CCCC1 | 1 | 3.6 | 2.9 | 0.1 | -6.3 | 1
CCc1cccc(NC2c3ccccc3C(=O)N2c2cccnc2)c1 (stereo not given) | 0.5 | 53.0* | 6.6 | 96.6* | 4.2 | 0
CC(=O)Cc1nsc(NC(=O)c2c(-c3ccccc3Cl)noc2C)n1 | 0.2 | 75.2* | -3.5 | 1.0 | -10.8 | 1
Cc1ccc(-n2nnnc2-c2cnc(N3CCCC3)nc2C(F)(F)F)cc1 | 0.2 | 76.2* | -4.3 | 87.2* | 63.6 | 0.1
O=C(NCCO)C1(c2ccc(Cl)cc2)CCCC1 | 0.8 | 17.9 | -2.0 | 47.4 | 5.0 | 0.5
Oc1ccc(Br)cc1-c1cc(-c2ccccc2F)[nH]n1 | 0.7 | 29.4 | 40.0 | 16.2 | -1.3 | 0.8
CCOc1ccc(S(=O)(=O)N2CCCCCC2)cc1 | 1 | 4.9 | -2.5 | 91.8* | 8.1 | 0.1
Cn1nc([N+](=O)[O-])nc1Oc1ccc2ccccc2c1 | 1 | 4.9 | -4.9 | 5.8 | 7.4 | 0.9
O=C(Nc1nc(-c2ccccn2)cs1)c1ccc(Br)s1 | 0.6 | 43.2 | -3.1 | -17.6 | -1.4 | 1.2
N#Cc1cnc(Nc2nc3ccccc3o2)nc1-c1ccccc1 | 0.4 | 61.6* | 0.4 | 20.6 | -8.2 | 0.8
OCc1csc(=Nc2ccccc2)n1-c1ccccc1 | 1 | -2.2 | -1.7 | 87.9* | -13.9 | 0.1
SMILES | CYP2C9 activ | CYP2C9 inhib | Mac1 fbg enh | CYP2C19 inhib | Mac1 fbg inh | CYP2C19 activ
COc1cccc(-n2nnnc2SCC(=O)N2CCCc3ccccc32)c1 | 0.8 | 18.8 | 2.6 | 52.3* | 3.6 | 0.5
COC(=O)c1c(NC(C)=O)sc2c1CCCC2 | 1 | 3.8 | -5.0 | -5.1 | 19.8 | 1.1
CN(CC(=O)NCc1ccccc1)S(=O)(=O)c1cnc[nH]1 | 0.2 | 79.8* | -3.7 | 99.5* | 21.2 | 0
Cc1ccc(C2CC(c3cccs3)=NN2C(=O)CSC2=NN3CCCC(=O)N=C3S2)cc1 (stereo not given) | 0.2 | 81.6* | 8.4 | 91.1* | -2.6 | 0.1
COc1ccccc1-c1cc(C(=O)N/N=C/c2ccc(C)s2)c2ccccc2n1 | 0 | 99.6* | -4.0 | 74.9* | -0.3 | 0.3
Cn1c(Cn2nnc3ccccc32)nnc1SCC(=O)c1ccc(F)cc1 | 0.9 | 5.2 | 1.7 | -6.6 | 18.8 | 1.1
O=C(C1CCCCC1)N1CCN=C1SCc1cccnc1 | 0.5 | 45.5 | -1.5 | 95.3* | -6.3 | 0
O=C(NC(NC(=S)Nc1cccc(Cl)c1)C(Cl)(Cl)Cl)OCc1ccccc1 (stereo not given) | 0.3 | 65.8* | -1.2 | 60.4* | -2.4 | 0.4
COc1ccccc1OCC(=O)Nc1nnc(-c2ccco2)s1 | 0.6 | 42.0 | -4.9 | 19.7 | 7.0 | 0.8
O=C1CC(c2ccccc2)NC(=O)N1 (stereo not given) | 1 | -1.8 | / | -0.9 | / | 1
COC(=O)C(NC(C)=O)(Nc1ccccc1)C(=O)OC | 1 | -3.4 | -2.7 | 5.3 | -17.2 | 0.9
O=C(NCCOc1ccccc1)c1ccc2c(c1)OCO2 | 0.4 | 59.1* | -2.0 | 86.4* | 3.1 | 0.1
Cc1cc(C)c(S(=O)(=O)Nc2ccc(OCC(=O)O)cc2)c(C)c1 | 0.6 | 38.4 | -5.8 | 21.7 | 18.0 | 0.8
C/C(=C\C#N)n1nc(C)cc1N | 1 | -2.3 | 1.2 | -3.0 | -5.4 | 1
Cc1cccc(/C=C2\CCC(=C3SCCCS3)C2=O)c1 | 1.1 | -9.3 | / | 3.9 | / | 1
COc1ccc(C)cc1S(=O)(=O)N1CCN(S(=O)(=O)c2cc(C)ccc2OC)CC1 | 0.1 | 86.9* | -2.9 | 75.4* | -6.2 | 0.2
COc1ccc(-c2cc(C(=O)NCC(C)C)no2)cc1 | 1 | 4.4 | -0.9 | -3.0 | -15.4 | 1
CCOC(=O)c1sc(N)c(C#N)c1CSc1nnc(C2CCCCC2)n1N | 0.2 | 77.7* | 0.4 | 44.2 | -3.7 | 0.6
COC(=O)C1=C(N)Oc2cc(C)n(CC3CCCO3)c(=O)c2C1c1ccc(Cl)c(Cl)c1 (stereo not given) | 0.2 | 81.4* | 2.9 | 71.5* | 10.5 | 0.3
COc1cc([N+](=O)[O-])ccc1N/C=C/C(=O)c1cccs1 | 0.8 | 17.1 | -9.5 | 24.0 | 5.7 | 0.8
O=C1NC(=O)C(c2cn(-c3ccccc3)nc2-c2ccc(F)cc2)N1 (stereo not given) | 0.1 | 94.5* | 11.0 | 21.0 | -27.5 | 0.8
CCO/C(C)=C1\C(=O)N(CC)c2ccccc21 | 0.6 | 40.1 | 3.1 | 32.6 | -6.2 | 0.7
COc1cc(S(=O)(=O)NCCCN2CCOCC2)ccc1Cl | 2.4* | -141.1 | -0.2 | 75.0* | -4.7 | 0.3
COC(=O)c1ccc(/C=N/Nc2nc(-c3ccccc3)cs2)cc1 | / | / | 28.0 | / | -5.3 | /
